From PubChem
Rows were chosen to be rich in hits. Some 4.2% of all compounds tested hit in one or more screens of this group.
TIM10 inh: TIM10 yeast growth inhibition; S. cerevisiae TIM10 strain growth, BacTiter-Glo luminescence, 24 h; inhibition, % at 10 µM; 330,000 tested, 1.4% active;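 active = inhibition of 40% or more at the single tested concentration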;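 note: wild-type TIM10 isogenic control strain grown at permissive 25 °C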
tim10-1 inh: inhibits growth of tim10-1 mutant yeast | S. cerevisiae tim10-1 ts strain growth, BacTiter-Glo, 24 h | inhibition, % at 20 µM | 330,000 tested, 2.2% active | AID 463190;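 active = inhibition of at least 40%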;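 note: mutant grown at 25 °C; 0% = DMSO wells with yeast and 100% = wells holding no yeast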
PfHsp90 set2: reduces growth (ATP signal) of yeast expressing P. falciparum Hsp90; inhibition, % at 9.4 µM; S. cerevisiae expressing PfHsp90, BacTiter-Glo ATP, 48 h; yeast lacking PDR1 and PDR3 efflux regulators; 310,000 tested, 0.32% active; AID 504621;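 active = every replicate shows inhibition above about 80%, whatever the replicate mean, limit read from the data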;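 note: 0% = DMSO neutral controls and 100% = 20 µM radicicol positive controls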
NALP3 yeast inh: NALP3 inhibition in yeast | Yeast reconstituted NLRP3/ASC/caspase-1, beta-gal luminescence, 24 h | inhibition, % at 10 µM | AID 2825 | 330,000 tested, 0.39% active;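 active = inhibition of 50% or more; inactive = inhibition below 50%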;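 note: plate controls were induced DMSO wells for no effect and uninduced yeast grown without galactose for full effect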
NALP1 yeast inh: inhibitors of NALP1 inflammasome in yeast; AID 2071; S. cerevisiae NALP1/ASC/caspase-1 growth, X-gal OD620, 72 h; 280,000 tested, 0.61% active; inhibition, % at 10 µM; in the data active = inhibition mostly above about 24%, no sharp cut-off; inactive = mostly below about 32%
tim23-1 inh: growth inhibitors of tim23-1 mutant yeast. inhibition, % at 20 µM. 330,000 tested, 1.3% active. S. cerevisiae tim23-1 growth, BacTiter-Glo luminescence, 24 h;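 active = growth inhibition of the mutant yeast at or above 50%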;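 note: temperature-sensitive mutant grown at 25 °C; plate controls were DMSO-treated mutant yeast for no effect and medium wells lacking yeast for full effect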
tim23-1 conf: tim23-1 yeast growth inhibition, confirmed; shares compounds with tim23-1 inh; S. cerevisiae tim23-1 growth, BacTiter-Glo luminescence, 24 h; inhibition, % at 20 µM; 4,400 tested, 83% active;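 active = inhibition above about 39% in either of two replicate wells at 20 µM, limit read from the data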;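 note: temperature-sensitive tim23-1 mutant grown at 25 °C; 0% = DMSO wells with yeast and 100% = medium wells without yeast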
An asterisk follows results filed as active; · = no result given.

SMILES | TIM10 inh | tim10-1 inh | PfHsp90 set2 | NALP3 yeast inh | NALP1 yeast inh | tim23-1 inh | tim23-1 conf
Cc1cc2oc(=O)cc(-c3ccccc3)c2c(C)c1-c1ccc(O)cc1 | 2.1 | 21.0 | -83.6 | · | · | 60.6* | 48.0*
NC(=S)NNc1cccc(Cl)c1 | 13.4 | 20.7 | 11.6 | 20.2 | -1.8 | 60.2* | 60.7*
CCn1c(SCC(=O)N2CCC(C)CC2)nc2c(c1=O)SC(C)C2 (stereo not given) | 0.2 | -1.9 | -11.5 | 16.4 | 15.6 | 24.3 | ·
N#CCC(=O)Nc1ccc(C(=O)OC(C(=O)Nc2cc(C(F)(F)F)ccc2Cl)c2ccccc2)cc1 (stereo not given) | 6.3 | 11.1 | -8.7 | 25.3 | · | 13.8 | ·
CCn1c(SCC(O)c2ccccc2)nnc1-c1ccccc1 (stereo not given) | 5.9 | 26.9 | 17.7 | 20.8 | 34.6 | 12.7 | ·
CC(=O)NC(c1ccc(C)cc1)c1cc(Cl)c2cccnc2c1O (stereo not given) | -2.2 | -2.9 | 114.5* | 47.9 | 13.6 | 62.3* | 67.5*
COc1ccc(CCCC(=O)N/N=C/c2ccc(C)cc2)cc1 | 0.4 | 31.2 | -19.5 | 33.8 | 2.7 | 56.4* | 51.3*
O=C(Nc1ccccc1-c1nnn(CC(=O)N2CCCc3ccccc32)n1)c1ccc(Cl)cc1 | 26.6 | 23.6 | 15.6 | 5.0 | -22.4 | 56.2* | 26.1
O=C(O)COc1c(-c2ccco2)oc2ccccc2c1=O | 14.0 | -2.8 | 20.2 | -7.6 | 1.0 | 0.1 | ·
CCCCN(C(=O)c1ccc2c(c1)OCCO2)c1c(N)n(CCCC)c(=O)[nH]c1=O | 14.1 | 27.3 | 6.7 | 10.2 | · | 58.5* | 56.8*
CCCN(C(=O)c1ccc([N+](=O)[O-])c(C)c1)c1c(N)n(Cc2ccccc2)c(=O)[nH]c1=O | 10.2 | -1.3 | -10.7 | 8.4 | · | 52.7* | 59.6*
CCC1CCc2sc(C(=O)NCC3CCCO3)cc2C1 (stereo not given) | 7.2 | 11.2 | -26.9 | 27.3 | · | 51.4* | 38.0
COCC(C)N1CCC(Oc2ccc(C(=O)N3CCCC3)cc2)CC1 (stereo not given) | -0.1 | 6.5 | -21.2 | 13.4 | -1.1 | 2.6 | ·
O=C(COC(=O)c1nc(Cl)ccc1Cl)NC1CCCCCC1 | 5.7 | 27.7 | -68.6 | 29.2 | · | 23.7 | ·
CCC(C)n1cnc2c(c1=O)c1nc3ccccc3nc1n2Cc1ccc(OC)cc1 (stereo not given) | 34.7 | 37.3 | -38.0 | 19.9 | 18.1 | 53.1* | 52.2*
C/C(=C\c1ccccc1)C1Nc2cccc3cccc(c23)N1 | -0.5 | 24.0 | · | 14.1 | · | 25.5 | ·
COC(=O)c1cc(NS(=O)(=O)c2ccc(NC(C)=O)cc2)cc(C(=O)OC)c1 | -19.3 | 11.8 | 1.5 | 0.4 | -12.7 | 6.8 | ·
CC1CCCC(NC(=O)COC(=O)Cc2ccc(Cl)cc2)C1C (stereo not given) | 4.2 | 6.6 | 23.7 | 1.4 | · | 28.9 | ·
COC(=O)c1c(-c2ccc(S(C)(=O)=O)cc2)sc2ccc(OC)cc12 | 12.3 | 19.0 | · | 20.2 | · | 51.8* | 42.8*
O=C(Oc1ccccc1/C=C\C(=O)c1cc2ccccc2o1)c1cccc(F)c1 | 33.4 | 30.3 | 4.2 | 28.0 | 26.0 | 51.6* | 57.5*
Brc1ccc(OCc2nnnn2-c2ccccc2)cc1 | 7.7 | -7.6 | -11.2 | -28.9 | -0.3 | 51.8* | 38.8*
CCOc1ccc2oc(C(=O)Nc3ccc4c(c3)OCO4)c(C)c2c1 | 11.9 | -5.8 | -6.6 | 32.8 | 21.8 | 95.3* | 17.2
COc1cccc(/C(C)=N/Nc2ccc(S(=O)(=O)N3CCCCC3)cn2)c1 | 39.1 | 26.6 | -32.3 | 3.2 | · | 51.5* | 44.0*
Clc1cc(Cl)cc(C2=NC(Cc3ccccc3)CO2)c1 (stereo not given) | 7.2 | 21.4 | 7.4 | 6.4 | · | 19.9 | ·
CN(c1ccc(O)cc1)S(=O)(=O)c1ccc2ccccc2c1 | 2.5 | -12.7 | -8.6 | 44.7 | 18.1 | 51.3* | 45.0*
SMILES | TIM10 inh | tim10-1 inh | PfHsp90 set2 | NALP3 yeast inh | NALP1 yeast inh | tim23-1 inh | tim23-1 conf
Cc1nc2[nH]c(=O)n(O)c(=O)c2s1 | · | · | 14.7 | · | · | · | ·
CC(NC(=O)COC(=O)c1ccc2c(=O)n3c(nc2c1)CCCCC3)c1ccccc1 (stereo not given) | -11.1 | -14.9 | 3.5 | 13.6 | · | 2.8 | ·
CC1=NN(c2nc3ccccc3[nH]2)C(=O)C1Cc1ccccc1 (stereo not given) | 13.0 | 20.9 | · | 3.6 | -16.6 | 67.1* | 56.4*
Cc1cc(C(=O)Nc2ccc(Cl)cc2)n(-c2ccccc2)n1 | 11.4 | 27.7 | -5.8 | 27.3 | 12.3 | 21.9 | ·
CSc1ncccc1C(=O)NC(C)C1CC2CCC1C2 (stereo not given) | 13.6 | 20.6 | -8.8 | 12.5 | 7.2 | 0.7 | ·
COc1ccc(C(=O)Nc2cccc3c2CCCC3)cc1OC | -11.5 | -12.3 | -9.2 | 40.1 | 5.4 | 2.7 | ·
CC(C)(C)n1nnnc1C(c1cccs1)N(Cc1ccccc1)Cc1cccnc1 (stereo not given) | 14.9 | 21.7 | -2.5 | -28.1 | 7.6 | 34.0 | ·
Clc1ccccc1-c1ccc2ncnc(NCc3cccs3)c2c1 | 30.6 | 27.3 | -22.2 | 16.5 | · | 54.2* | 33.9
Cc1cccc(N2CCN(C(=O)c3ccc4[nH]c(C)c(C)c4c3)CC2)c1C | 19.0 | 13.4 | -5.8 | 8.6 | · | 29.0 | ·
CCNC(=O)CSc1nc2ccccc2c(=O)n1-c1cc(OC)ccc1OC | 9.5 | 6.7 | -41.3 | 3.2 | · | 16.0 | ·
Cc1ccc(S(=O)(=O)Nc2ccc(-c3ccc4nncn4n3)cc2)cc1 | 1.3 | 12.7 | -0.5 | 16.9 | · | 2.5 | ·
O=c1ccc(C(F)(F)F)cn1Cc1cc(=O)n2cc(Br)ccc2n1 | -3.6 | -11.7 | -8.7 | 24.2 | -17.1 | -10.3 | ·
CSc1nc2[nH]c(=O)n(O)c(=O)c2n1Cc1ccccc1 | · | · | 12.9 | · | · | · | ·
CCOc1ccccc1N1CCN(C(=S)NCc2ccc(Cl)cc2)CC1 | 35.5 | 39.4 | -24.2 | 9.3 | 9.4 | 54.9* | 46.0*
Cc1ccc(C(=O)NC2=NCCS2)cc1Cl | 15.3 | -21.3 | 7.0 | 22.2 | -5.0 | 55.1* | 46.8*
Nc1nc(-c2ccccc2)c(N=Nc2cccc3ccccc23)s1 | 2.8 | 14.7 | -3.9 | 37.3 | 17.9 | 29.1 | ·
C[C@H](CO)N1C[C@H](C)[C@@H](CN(C)Cc2ccncc2)Oc2c(NS(=O)(=O)c3cccs3)cccc2C1=O | 0.7 | -8.0 | 2.0 | 1.8 | · | -11.2 | ·
O=C(Cc1ccc(NC(=O)C2CCN(C(=O)C3CCCCC3)CC2)cc1)Nc1cccc(C(=O)N2CCCCC2)c1 | · | · | -2.7 | · | · | · | ·
O=C(CCc1ccccc1)NC(=S)Nc1ccccc1Br | 29.3 | -9.1 | -30.5 | 22.7 | 15.8 | 50.0* | 32.3
Cc1[nH]n(-c2ncc(-c3ccc(Cl)cc3)s2)c(=O)c1C(c1ccc(Cl)cc1)C(C#N)C#N (stereo not given) | 27.3 | 39.4 | -59.3 | 4.9 | 18.0 | 43.4 | ·
Cc1ccc2oc(C(Cl)(Cl)Cl)cc(=O)c2c1 | 29.8 | 37.9 | · | 23.7 | -4.0 | 74.8* | 76.4*
Cc1ccc(Sc2ccc(N)cc2C#N)cc1 | 10.8 | 34.9 | · | 28.9 | · | 58.1* | 37.1
